The values below come from PubChem BioAssay.

Records with an inconclusive call do not appear. Activity calls are given as the source filed them.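 The calls were made as follows, unless noted: active = efflux inhibition above 0.42, the validation set average plus 4 SD; inconclusive = no clear call, values can overlap the other calls; inactive = the rest.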

Test [1] is described as follows: rapamycin-like changes in RPL19A-GFP expression – cell-based, S. cerevisiae, multiplex flow cytometry, primary screen (AID 1862; in the data active = percent of DMSO control GFP below about 86%;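 also: lower values mimic rapamycin by blocking the RPL19A rise seen in DMSO cells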). The settings on record: S. cerevisiae RPL19A-GFP strain, flow cytometry fluorescence, 3 h; at 10 µM; stronger effect = lower value.
Test [2] is described as follows: TOR pathway GLN3 branch reporter MEP2-GFP changes – S. cerevisiae, multiplex flow cytometry, primary screen (AID 1867;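 active = GFP response, as percent of the DMSO control, above the screen-wide mean plus 3 SD, about 139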;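 also: median GFP channel fluorescence of barcode-gated MEP2-GFP cells measured by flow cytometry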). The settings on record: S. cerevisiae MEP2-GFP strain, 3 h, at 10 µM, stronger effect = higher value, 100% means same as DMSO wells. (A flow cytometer gives signals particle by particle.)
Test [3] can be described thus: TOR pathway RTG branch CIT2 reporter changes – S. cerevisiae, GFP fusion, multiplex flow cytometry, primary screen (AID 1870;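 active = percent response above a set limit, the screen-wide mean plus 3 SD, cut at about 130% in these data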;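 also: barcoded CIT2-GFP strain pooled with four other GFP strains with rapamycin as positive control; median GFP fluorescence per well over plate mean of DMSO wells so 100% = DMSO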). Particulars: S. cerevisiae CIT2-GFP expression, 3 h, at 10 µM, stronger effect = higher value.
The nature of test [4]: TOR pathway LAP4-GFP level changes – S. cerevisiae, multiplex flow cytometry, primary screen (AID 1873;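 active = GFP signal, as percent of the solvent control, above the screen mean plus 3 SD, about 149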). Particulars: S. cerevisiae LAP4-GFP expression, 3 h, at 10 µM, stronger effect = higher value.
Test [5] in a line: yeast AGP1-GFP level changes, GLN3 branch – cell-based, multiplex flow cytometry, S. cerevisiae, primary screen (AID 1887;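 active = GFP signal above the screen-wide mean plus 3 SD, that is over about 124.5% of the solvent control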;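 also: AGP1-GFP fusion strain of S. cerevisiae within a five-strain barcoded multiplex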). Particulars: 3 h, at 10 µM, stronger effect = higher value.
Test [6] can be described thus: reduced mouse 2C T cell binding to pMHC/ICAM-1 vesicles – MLPCN validation set, flow cytometry, LFA-1/ICAM-1 modulator project, pilot screen (AID 2523;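 active = response below a set limit, under 55% cells CD8-positive and vesicle-bound, and CD8 cells' 90th-percentile brightness under 279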;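 as to vesicle binding response: mean PE anti-B7-1 fluorescence of CD8+ cells relative to row control; 100% = QL9-loaded vesicles with DMSO vehicle in the same plate row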). Particulars: 2C mouse CD8+ T cells, at 7 µM, stronger effect = lower value; double positive events: measured here: CD8+/vesicle+ event percentage.
The target in test [7] is Integrin beta-1 (Homo sapiens) + Integrin alpha-4 (Homo sapiens) (UniProt P13612+P05556). Briefly: alpha4beta1 integrin LIBS antibody binding reduction – U937 cells, HUTS-21 mAb, flow cytometry, validation set, VLA-4 allosteric modulator project, pilot screen (AID 2674;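 active = inhibition above 50%, about 3 SD of the validation set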;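 also: antibody binding induced by the VLA-4 ligand LDV present at three times its Kd; 0% = LDV ligand with antibody and no compound and 100% = antibody without LDV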). Particulars: HUTS-21 LIBS mAb binding, at 6.7 µM, stronger effect = higher value, binding induced by LDV ligand.
Test [8] can be described thus: calorie-restriction mimetic ROS inhibitors, yeast – validation compound set, pilot screen (AID 2706;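 active = superoxide response below 65% of plate, a cut near 3 SD across the whole screen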;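 also: yeast exposed to compound for one week at 30 degrees C before staining; 100% = mean of all compound wells on the same plate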). The settings on record: S. cerevisiae aging, superoxide DHE fluorescence; at 10 µM; stronger effect = lower value.
Test [9] addresses Beta-adrenergic receptor kinase 1 (Homo sapiens) (UniProt P25098). The experiment in a line: GRK2 binders displacing RNA aptamer, biochemical, validation, human GRK2, bead flow cytometry (AID 488806;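 active = aptamer binding inhibition above 30%, about 3 SD of noise from non-fluorescent compounds; inactive = inhibition at or below 30%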). The settings on record: bead-bound GRK2, FAM-aptamer displacement, at 10 µM, stronger effect = higher value.
Test [10] addresses Beta-2 adrenergic receptor (Homo sapiens) (UniProt P07550). Briefly: agonist-induced loss of surface beta2AR – cell-based, FAP fluorogen, flow cytometry, validation set, pilot screen (AID 504459;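 active = percent response above 42, roughly 3 SD of non-fluorescent test compounds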;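 also: agonist-driven loss of surface beta2AR via internalization measured by FAP dye flow cytometry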). Particulars: Am2.2-beta2AR cells, at 10 µM, stronger effect = higher value.
The target of test [11] is AP-2 complex subunit beta (Homo sapiens) (UniProt P63010). The experiment in a line: beta-arrestin/AP2 interaction blockers – biochemical, validation set, GST-AP2 beads, flow cytometry, pilot screen (AID 504541;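 active = inhibition above 54%, about 3 SD of non-fluorescent compounds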;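 also: AP2 carries R879A mutation and is captured from E. coli lysate; bead-bound FITC arrestin peptide fluorescence measuring arrestin peptide binding to AP2; 0% = DMSO wells and 100% = excess unlabeled arrestin peptide control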). Particulars: FITC arrestin peptide, at 10 µM, stronger effect = higher value, AP2 beta2 appendage fragment, R879A mutant.
A short description of test [12]: cytosolic pH regulators acting via V-ATPase – S. cerevisiae, pHLuorin, HTS validation (AID 504600; in the data active = response above about 15%;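 also: plate controls were DMSO for no effect and reference compound for full effect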). The settings on record: V-ATPase proton transport, at 10 µM, stronger effect = higher value.
Test [13] concerns anti-desmoglein-3 scFv antibody binding to human DSG3. Briefly: blockers of pathogenic pemphigus antibody–desmoglein-3 binding – biochemical, validation compound set, bead-based, flow cytometry, pilot screen (AID 588368;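 active = binding below the plate cutoff, the plate median minus 3 SD, with a reading above zero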;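 also: signal is the median channel fluorescence of bead-bound GFP antibody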). Particulars: Protein G beads, DSG3-Fc, scFv-GFP binding, at 10 µM, stronger effect = lower value.
Test [14] is described as follows: Nile Red efflux blockade in pump-expressing yeast – validation compound set, multiplex, phenotypic, pilot screen (AID 588506).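 Also: Nile Red retained in cells so higher fluorescence means more efflux inhibition; 0 = negative control wells and 1 = enniatin B 25 µM full block.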 Particulars: S. cerevisiae pump-expressing triplex, Nile Red efflux flow cytometry; at 10 µM; stronger effect = higher value; the pumps come from Candida albicans.
Test [15] deals with ATP-binding cassette sub-family B member 6 (Homo sapiens) (UniProt Q9NP58). Briefly: blockers of ABCB6-driven porphyrin uptake – K562-ABCB6 cells, flow cytometry, validation set, pilot screen (AID 588550;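 active = inhibition above the screen-wide mean plus 3 SD, about 51%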;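 also: 0% = DMSO wells and 100% = benzethonium chloride 70 µM positive control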). Particulars: K562-ABCB6 porphyrin accumulation, 1 h, at 10 µM, stronger effect = higher value.
Test [16] can be described thus: AML differentiation inducers, ER-HoxA9 marrow cells – cell-based, GFP/MAC1 double positive, flow cytometry, validation set, primary screen (AID 588685;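 active = differentiation response of at least 50%, scaled between solvent and reference control, from cells with both markers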;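 also: compound exposure lasts four days before antibody staining and flow analysis; 0% = DMSO wells and 100% = 5 µM fulvestrant positive control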). The settings on record: stronger effect = higher value, normalized: vehicle 0, fulvestrant 100.

Beta-adrenergic receptor kinase 1 (Homo sapiens), sequence (P25098 whole entry, looked up): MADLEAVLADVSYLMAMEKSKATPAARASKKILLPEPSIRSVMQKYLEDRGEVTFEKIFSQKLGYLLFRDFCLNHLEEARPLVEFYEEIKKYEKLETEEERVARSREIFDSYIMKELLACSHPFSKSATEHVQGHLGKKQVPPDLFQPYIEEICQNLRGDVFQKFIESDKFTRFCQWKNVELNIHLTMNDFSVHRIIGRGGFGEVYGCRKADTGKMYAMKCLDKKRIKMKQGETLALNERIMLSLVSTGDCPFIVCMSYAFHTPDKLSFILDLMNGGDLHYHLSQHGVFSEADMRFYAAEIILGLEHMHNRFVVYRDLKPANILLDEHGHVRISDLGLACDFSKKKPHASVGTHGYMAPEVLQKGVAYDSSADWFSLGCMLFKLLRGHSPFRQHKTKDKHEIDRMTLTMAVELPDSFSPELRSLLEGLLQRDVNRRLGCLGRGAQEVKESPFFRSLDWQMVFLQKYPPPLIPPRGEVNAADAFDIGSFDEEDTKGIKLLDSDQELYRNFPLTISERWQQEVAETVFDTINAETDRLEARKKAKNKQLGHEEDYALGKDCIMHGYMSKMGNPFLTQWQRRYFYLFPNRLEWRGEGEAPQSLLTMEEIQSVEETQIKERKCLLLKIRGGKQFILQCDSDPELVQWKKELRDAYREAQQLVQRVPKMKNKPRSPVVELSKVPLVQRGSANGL
AP-2 complex subunit beta (Homo sapiens), sequence (P63010 whole entry, looked up, the tested form may be a part, one chain of several): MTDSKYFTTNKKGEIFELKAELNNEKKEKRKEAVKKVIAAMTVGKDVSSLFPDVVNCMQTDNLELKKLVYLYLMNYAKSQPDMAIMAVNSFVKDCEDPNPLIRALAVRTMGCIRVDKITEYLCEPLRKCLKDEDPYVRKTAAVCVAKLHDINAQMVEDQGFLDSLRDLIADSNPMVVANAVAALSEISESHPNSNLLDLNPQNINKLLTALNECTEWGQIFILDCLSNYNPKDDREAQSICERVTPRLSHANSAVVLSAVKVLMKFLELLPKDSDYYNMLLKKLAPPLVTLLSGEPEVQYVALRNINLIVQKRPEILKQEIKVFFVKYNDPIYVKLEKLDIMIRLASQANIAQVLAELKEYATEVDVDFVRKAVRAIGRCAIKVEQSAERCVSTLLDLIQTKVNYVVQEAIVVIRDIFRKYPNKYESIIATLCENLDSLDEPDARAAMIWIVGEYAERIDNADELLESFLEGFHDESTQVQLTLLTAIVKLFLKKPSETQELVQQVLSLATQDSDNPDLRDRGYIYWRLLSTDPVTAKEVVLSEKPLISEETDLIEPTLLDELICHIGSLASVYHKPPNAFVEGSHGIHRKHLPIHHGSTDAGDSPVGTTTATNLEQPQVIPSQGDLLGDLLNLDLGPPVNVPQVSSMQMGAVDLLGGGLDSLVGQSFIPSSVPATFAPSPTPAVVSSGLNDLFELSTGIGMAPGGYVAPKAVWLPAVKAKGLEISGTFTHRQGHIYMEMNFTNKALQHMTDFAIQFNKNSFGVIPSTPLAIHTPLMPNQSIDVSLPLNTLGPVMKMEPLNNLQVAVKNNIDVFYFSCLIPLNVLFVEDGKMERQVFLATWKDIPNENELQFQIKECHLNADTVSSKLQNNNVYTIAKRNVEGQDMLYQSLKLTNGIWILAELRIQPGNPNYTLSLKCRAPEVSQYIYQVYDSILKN
Beta-2 adrenergic receptor (Homo sapiens), sequence (P07550 whole entry, looked up): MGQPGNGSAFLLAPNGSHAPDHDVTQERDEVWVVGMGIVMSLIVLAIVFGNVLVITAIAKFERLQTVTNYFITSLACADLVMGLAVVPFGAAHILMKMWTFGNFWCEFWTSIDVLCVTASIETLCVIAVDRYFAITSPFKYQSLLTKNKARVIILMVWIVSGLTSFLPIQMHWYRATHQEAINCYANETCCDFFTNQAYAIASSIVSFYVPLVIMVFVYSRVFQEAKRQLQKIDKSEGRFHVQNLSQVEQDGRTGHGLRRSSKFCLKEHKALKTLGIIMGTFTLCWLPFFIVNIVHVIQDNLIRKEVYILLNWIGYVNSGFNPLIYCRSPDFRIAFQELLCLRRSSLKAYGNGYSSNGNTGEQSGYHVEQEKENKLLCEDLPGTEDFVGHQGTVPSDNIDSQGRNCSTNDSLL
ATP-binding cassette sub-family B member 6 (Homo sapiens), sequence (Q9NP58 whole entry, looked up): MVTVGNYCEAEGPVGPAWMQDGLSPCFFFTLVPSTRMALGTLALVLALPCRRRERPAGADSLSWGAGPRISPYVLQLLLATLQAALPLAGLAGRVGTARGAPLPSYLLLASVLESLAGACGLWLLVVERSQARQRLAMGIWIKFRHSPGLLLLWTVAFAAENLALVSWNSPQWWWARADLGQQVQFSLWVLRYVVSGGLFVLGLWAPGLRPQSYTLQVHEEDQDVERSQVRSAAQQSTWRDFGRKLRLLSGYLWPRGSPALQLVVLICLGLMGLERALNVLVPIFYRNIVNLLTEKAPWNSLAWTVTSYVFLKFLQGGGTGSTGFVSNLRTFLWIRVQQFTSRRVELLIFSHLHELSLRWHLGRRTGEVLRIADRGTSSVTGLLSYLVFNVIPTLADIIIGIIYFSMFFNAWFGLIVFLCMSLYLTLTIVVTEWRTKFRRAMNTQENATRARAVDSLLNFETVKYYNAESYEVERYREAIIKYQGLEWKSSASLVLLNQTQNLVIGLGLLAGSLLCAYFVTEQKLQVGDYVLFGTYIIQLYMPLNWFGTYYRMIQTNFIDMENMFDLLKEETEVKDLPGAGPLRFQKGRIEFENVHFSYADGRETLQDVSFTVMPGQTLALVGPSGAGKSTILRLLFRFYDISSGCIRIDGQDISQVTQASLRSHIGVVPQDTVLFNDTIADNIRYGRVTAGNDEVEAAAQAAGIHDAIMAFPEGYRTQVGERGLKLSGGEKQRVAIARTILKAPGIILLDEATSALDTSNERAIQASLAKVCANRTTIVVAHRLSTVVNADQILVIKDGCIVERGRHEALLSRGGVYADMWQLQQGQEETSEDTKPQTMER
Integrin beta-1 (Homo sapiens) + Integrin alpha-4 (Homo sapiens), sequence (P05556 whole entry, looked up): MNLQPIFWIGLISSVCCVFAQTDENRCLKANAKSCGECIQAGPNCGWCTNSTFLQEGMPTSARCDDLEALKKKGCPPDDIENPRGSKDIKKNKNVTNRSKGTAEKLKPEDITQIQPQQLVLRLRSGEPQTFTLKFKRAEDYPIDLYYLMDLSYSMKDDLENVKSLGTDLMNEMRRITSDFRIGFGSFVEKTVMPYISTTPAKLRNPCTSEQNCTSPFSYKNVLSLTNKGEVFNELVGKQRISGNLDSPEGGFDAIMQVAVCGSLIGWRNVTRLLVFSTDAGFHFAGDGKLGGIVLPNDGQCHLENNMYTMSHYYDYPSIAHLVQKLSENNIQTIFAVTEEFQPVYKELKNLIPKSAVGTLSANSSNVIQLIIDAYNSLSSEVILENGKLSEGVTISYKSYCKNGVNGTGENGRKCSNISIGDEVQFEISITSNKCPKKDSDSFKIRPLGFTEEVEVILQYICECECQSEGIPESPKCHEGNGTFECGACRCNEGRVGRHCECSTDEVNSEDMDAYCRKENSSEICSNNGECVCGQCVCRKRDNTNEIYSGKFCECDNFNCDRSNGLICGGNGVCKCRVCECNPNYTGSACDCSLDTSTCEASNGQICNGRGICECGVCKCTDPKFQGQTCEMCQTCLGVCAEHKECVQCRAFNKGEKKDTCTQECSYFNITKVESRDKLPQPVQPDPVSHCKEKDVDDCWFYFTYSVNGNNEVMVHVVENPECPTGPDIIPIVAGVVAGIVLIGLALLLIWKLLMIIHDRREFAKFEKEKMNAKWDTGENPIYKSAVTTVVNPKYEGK
Integrin beta-1 (Homo sapiens) + Integrin alpha-4 (Homo sapiens), sequence (P13612 whole entry, looked up): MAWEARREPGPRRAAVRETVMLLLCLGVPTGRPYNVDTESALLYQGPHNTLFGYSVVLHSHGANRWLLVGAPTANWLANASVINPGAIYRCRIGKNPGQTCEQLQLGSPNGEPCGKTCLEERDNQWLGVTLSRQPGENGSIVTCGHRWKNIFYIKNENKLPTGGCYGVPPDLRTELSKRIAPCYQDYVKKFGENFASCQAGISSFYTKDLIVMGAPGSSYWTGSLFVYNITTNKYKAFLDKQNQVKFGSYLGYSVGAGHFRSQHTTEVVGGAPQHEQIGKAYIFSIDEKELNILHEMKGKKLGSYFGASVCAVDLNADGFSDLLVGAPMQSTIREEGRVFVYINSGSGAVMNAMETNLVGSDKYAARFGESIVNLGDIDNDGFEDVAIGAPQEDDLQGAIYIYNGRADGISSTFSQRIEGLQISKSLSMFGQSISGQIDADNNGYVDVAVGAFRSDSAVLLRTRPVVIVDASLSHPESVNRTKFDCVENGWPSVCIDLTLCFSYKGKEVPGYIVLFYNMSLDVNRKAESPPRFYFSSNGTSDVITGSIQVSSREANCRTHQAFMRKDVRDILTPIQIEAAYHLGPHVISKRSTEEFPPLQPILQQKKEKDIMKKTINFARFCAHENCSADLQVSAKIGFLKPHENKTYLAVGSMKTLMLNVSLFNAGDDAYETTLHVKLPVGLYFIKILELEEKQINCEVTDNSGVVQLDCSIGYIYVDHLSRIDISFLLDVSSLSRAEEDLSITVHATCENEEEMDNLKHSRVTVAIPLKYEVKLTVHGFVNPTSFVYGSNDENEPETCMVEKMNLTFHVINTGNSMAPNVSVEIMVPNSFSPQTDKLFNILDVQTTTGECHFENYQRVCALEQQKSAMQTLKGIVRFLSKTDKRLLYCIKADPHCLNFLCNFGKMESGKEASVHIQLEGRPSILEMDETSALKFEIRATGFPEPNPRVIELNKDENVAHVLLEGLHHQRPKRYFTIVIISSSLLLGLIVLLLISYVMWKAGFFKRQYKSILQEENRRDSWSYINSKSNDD

For the compound `O=C1CCCC(=O)C1=Cc1c[nH]c2ccccc12`, the percent of DMSO control GFP in [1] was 97.9% (inactive). Moreover, the GFP response vs DMSO in [2] was 102% (inactive); in [4], 112% (inactive). In addition, the percent response of DMSO control in test [3] was 95.1% (inactive). In test [5], the GFP response, % of DMSO is 106% (inactive). In addition, the double positive events in test [6] was 62%. Also, in test [6], the vesicle binding response was 226% (inactive). Moreover, the figures for the inhibition in [7], in test [11] and in test [15] were 9.95% (inactive), 7.17% (inactive) and -6% (inactive), respectively. In addition, the superoxide response (% of plate) in test [8] is 108% (inactive). The aptamer binding inhibition in test [9] was 3% (inactive). In addition, the response is 28.4% (inactive) in [10] and 5.91% (inactive) in [12]. In addition, the binding (% of control) in test [13] was 98.5% (inactive). Further, the efflux inhibition (fraction of control) in test [14] was 0 (inactive). The differentiation response in test [16] was 5.85% (inactive).

As to `CC(C)Oc1ccc(C2CC(=O)N(c3ccc(C(=O)O)cc3)C2=O)cc1` (stereo not given), in test [1], the percent of DMSO control GFP was 98.1% (inactive). In addition, the GFP response vs DMSO is 97.6% (inactive) in test [2] and 137% (inactive) in test [4]. For the same compound, the percent response of DMSO control in [3] was 105% (inactive). In test [5], the GFP response, % of DMSO is 122% (inactive). For the same compound, the double positive events in test [6] worked out at 57.7%. Further, the vesicle binding response in test [6] was 178% (inactive). The inhibition (in general, the change of the read-out against control, counted positive when it falls) was 3.14% (inactive) in [7], -15% (inactive) in test [11] and -1% (inactive) in [15]. For the same compound, the superoxide response (% of plate) in test [8] was 135% (inactive). Also, the aptamer binding inhibition in test [9] is -4% (inactive). Further, the results for the response in [10] and in test [12] were -19.8% (inactive) and -1.38% (inactive), respectively. In addition, the binding (% of control) in [13] is 105% (inactive). The efflux inhibition (fraction of control) in [14] is -0.04 (inactive). Moreover, the differentiation response in test [16] is -9.91% (inactive).

With `O=C1CCc2cc(OCCCCc3nnnn3C3CCCCC3)ccc2N1`, the percent of DMSO control GFP in test [1] is 92.4% (inactive). For the same compound, the GFP response vs DMSO in test [2] is 136% (inactive); in test [4], 85.3% (inactive). For the same compound, the percent response of DMSO control in test [3] was 101% (inactive). Besides, in [5], the GFP response, % of DMSO is 92.2% (inactive). This compound also yielded a double positive events in test [6] of 67%. The vesicle binding response in [6] is 194% (inactive). Moreover, the inhibition is -5.18% (inactive) in [7], -4.26% (inactive) in test [11] and 11% (inactive) in test [15]. Moreover, the superoxide response (% of plate) in test [8] is 102% (inactive). Further, the aptamer binding inhibition in test [9] was 6% (inactive). Further, the response in test [10] was -6.49% (inactive); in [12] it was -1.32% (inactive). In addition, in [13], the binding (% of control) is 96.9% (inactive). In test [14], the efflux inhibition (fraction of control) was -0.09 (inactive). Besides, in [16], the differentiation response was 8.19% (inactive).

Regarding `COc1cc(SC)ccc1C(=O)NC(C)C`, the percent of DMSO control GFP in [1] is 102% (inactive). Also, the GFP response vs DMSO in test [2] and in test [4] was 101% (inactive) in each case. Further, in [3], the percent response of DMSO control is 99.6% (inactive). For the same compound, in [5], the GFP response, % of DMSO is 94.9% (inactive). This compound also had a double positive events in [6] of 58.7%. For the same compound, the vesicle binding response in test [6] is 171% (inactive). In addition, the inhibition in [7] was -9.98% (inactive); in test [11] it was -4.67% (inactive); in [15], 6% (inactive). Also, in test [8], the superoxide response (% of plate) is 97.8% (inactive). Moreover, in [9], the aptamer binding inhibition is -1% (inactive). The response was -0.58% (inactive) in test [10] and 1.52% (inactive) in test [12]. Moreover, the binding (% of control) in test [13] is 101% (inactive). Besides, in [14], the efflux inhibition (fraction of control) was -0.13 (inactive). Further, the differentiation response in test [16] is -21.6% (inactive).

In the case of `COc1ccc2[nH]c(=O)c(CNC3CCCCC3)cc2c1`, the percent of DMSO control GFP in [1] is 102% (inactive). The GFP response vs DMSO in [2] is 103% (inactive); in test [4], 98% (inactive). In [3], the percent response of DMSO control is 106% (inactive). The GFP response, % of DMSO in [5] was 99.9% (inactive). In test [6], the double positive events came out at 63.6%. For the same compound, the vesicle binding response in test [6] is 244% (inactive). Further, the results for the inhibition in test [7], in test [11] and in test [15] were 11% (inactive), -0.94% (inactive) and -1% (inactive), respectively. Besides, the superoxide response (% of plate) in test [8] was 106% (inactive). Further, the aptamer binding inhibition in test [9] was 2% (inactive). The response in test [10] was -1.53% (inactive); in [12], 1.21% (inactive). Further, the binding (% of control) in test [13] was 95.5% (inactive). Moreover, in test [14], the efflux inhibition (fraction of control) was -0.01 (inactive). In addition, the differentiation response in test [16] was 0.24% (inactive).
